Results as given in ChEMBL document CHEMBL2218924, “A broad activity screen in support of a chemogenomic map for kinase signalling research and drug discovery” (Biochem J, 2013).

How the values were obtained:
[1] = biological target: T1, Serine/threonine-protein kinase 17A (Homo sapiens) (UniProt Q9UEE5); settings: at 10 µM
T1 sequence (whole entry): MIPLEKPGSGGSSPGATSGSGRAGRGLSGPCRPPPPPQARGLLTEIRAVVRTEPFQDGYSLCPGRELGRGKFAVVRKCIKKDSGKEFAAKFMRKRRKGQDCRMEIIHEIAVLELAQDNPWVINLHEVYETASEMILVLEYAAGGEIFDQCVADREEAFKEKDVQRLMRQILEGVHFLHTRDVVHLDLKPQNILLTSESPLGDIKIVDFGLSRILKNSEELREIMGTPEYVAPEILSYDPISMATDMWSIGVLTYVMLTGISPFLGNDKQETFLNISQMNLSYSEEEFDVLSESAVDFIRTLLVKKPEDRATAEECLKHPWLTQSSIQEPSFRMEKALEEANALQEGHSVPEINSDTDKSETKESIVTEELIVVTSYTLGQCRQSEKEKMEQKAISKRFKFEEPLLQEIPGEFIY

[2] = biological target: T2, Dual specificity tyrosine-phosphorylation-regulated kinase 2 (Homo sapiens) (UniProt Q92630); settings: at 1 µM
T2 sequence (whole entry): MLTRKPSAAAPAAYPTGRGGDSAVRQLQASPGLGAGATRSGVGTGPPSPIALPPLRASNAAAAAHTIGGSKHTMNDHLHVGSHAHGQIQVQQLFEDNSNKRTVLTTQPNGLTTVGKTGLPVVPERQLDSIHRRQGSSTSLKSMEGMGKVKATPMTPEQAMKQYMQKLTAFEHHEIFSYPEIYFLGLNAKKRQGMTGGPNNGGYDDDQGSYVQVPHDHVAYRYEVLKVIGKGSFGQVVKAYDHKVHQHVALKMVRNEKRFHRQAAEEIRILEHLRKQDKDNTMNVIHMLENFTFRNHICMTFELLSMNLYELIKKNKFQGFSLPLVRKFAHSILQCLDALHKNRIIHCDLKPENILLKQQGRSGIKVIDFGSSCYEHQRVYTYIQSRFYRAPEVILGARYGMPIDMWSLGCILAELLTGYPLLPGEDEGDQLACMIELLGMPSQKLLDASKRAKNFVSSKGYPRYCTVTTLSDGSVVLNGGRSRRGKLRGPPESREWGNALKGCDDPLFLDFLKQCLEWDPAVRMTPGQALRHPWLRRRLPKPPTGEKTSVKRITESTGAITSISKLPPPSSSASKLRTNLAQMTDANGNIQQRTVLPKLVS

[3] = biological target: T2, Dual specificity tyrosine-phosphorylation-regulated kinase 2 (Homo sapiens); settings: at 10 µM
[4] = biological target: T3, Ephrin type-A receptor 1 (Homo sapiens) (UniProt P21709); settings: at 1 µM
T3 sequence (whole entry): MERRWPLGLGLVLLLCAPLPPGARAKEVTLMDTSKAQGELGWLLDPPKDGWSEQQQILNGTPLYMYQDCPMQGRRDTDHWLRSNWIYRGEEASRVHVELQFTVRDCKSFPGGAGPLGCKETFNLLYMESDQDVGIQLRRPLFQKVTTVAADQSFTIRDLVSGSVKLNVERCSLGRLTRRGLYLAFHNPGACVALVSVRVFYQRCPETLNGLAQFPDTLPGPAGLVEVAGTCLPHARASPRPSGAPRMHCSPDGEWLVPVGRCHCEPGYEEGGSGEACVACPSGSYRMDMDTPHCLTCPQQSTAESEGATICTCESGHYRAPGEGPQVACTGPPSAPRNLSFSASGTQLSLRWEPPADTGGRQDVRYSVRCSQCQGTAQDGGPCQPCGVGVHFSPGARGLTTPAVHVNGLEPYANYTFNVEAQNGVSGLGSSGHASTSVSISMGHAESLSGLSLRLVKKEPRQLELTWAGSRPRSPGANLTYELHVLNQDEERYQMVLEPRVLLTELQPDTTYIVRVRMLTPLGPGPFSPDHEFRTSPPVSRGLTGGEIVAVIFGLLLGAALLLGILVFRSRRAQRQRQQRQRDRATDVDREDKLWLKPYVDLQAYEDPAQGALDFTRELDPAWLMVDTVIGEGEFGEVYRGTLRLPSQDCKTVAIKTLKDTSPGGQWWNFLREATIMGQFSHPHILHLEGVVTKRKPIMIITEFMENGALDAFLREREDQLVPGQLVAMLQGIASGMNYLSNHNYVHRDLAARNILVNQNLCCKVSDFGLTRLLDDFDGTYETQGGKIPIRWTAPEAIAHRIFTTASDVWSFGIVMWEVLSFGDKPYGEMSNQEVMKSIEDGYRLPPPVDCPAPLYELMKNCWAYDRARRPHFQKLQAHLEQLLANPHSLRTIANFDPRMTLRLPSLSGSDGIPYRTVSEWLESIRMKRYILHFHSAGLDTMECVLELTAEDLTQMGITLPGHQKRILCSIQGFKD

[5] = biological target: T3, Ephrin type-A receptor 1 (Homo sapiens); settings: at 10 µM
[6] = biological target: Ephrin type-A receptor 7 (Homo sapiens) (UniProt Q15375); settings: at 1 µM
[7] = biological target: Ephrin type-A receptor 7 (Homo sapiens) (UniProt Q15375); settings: at 10 µM
[8] = biological target: T4, Ephrin type-B receptor 1 (Homo sapiens) (UniProt P54762); settings: at 1 µM
T4 sequence (whole entry): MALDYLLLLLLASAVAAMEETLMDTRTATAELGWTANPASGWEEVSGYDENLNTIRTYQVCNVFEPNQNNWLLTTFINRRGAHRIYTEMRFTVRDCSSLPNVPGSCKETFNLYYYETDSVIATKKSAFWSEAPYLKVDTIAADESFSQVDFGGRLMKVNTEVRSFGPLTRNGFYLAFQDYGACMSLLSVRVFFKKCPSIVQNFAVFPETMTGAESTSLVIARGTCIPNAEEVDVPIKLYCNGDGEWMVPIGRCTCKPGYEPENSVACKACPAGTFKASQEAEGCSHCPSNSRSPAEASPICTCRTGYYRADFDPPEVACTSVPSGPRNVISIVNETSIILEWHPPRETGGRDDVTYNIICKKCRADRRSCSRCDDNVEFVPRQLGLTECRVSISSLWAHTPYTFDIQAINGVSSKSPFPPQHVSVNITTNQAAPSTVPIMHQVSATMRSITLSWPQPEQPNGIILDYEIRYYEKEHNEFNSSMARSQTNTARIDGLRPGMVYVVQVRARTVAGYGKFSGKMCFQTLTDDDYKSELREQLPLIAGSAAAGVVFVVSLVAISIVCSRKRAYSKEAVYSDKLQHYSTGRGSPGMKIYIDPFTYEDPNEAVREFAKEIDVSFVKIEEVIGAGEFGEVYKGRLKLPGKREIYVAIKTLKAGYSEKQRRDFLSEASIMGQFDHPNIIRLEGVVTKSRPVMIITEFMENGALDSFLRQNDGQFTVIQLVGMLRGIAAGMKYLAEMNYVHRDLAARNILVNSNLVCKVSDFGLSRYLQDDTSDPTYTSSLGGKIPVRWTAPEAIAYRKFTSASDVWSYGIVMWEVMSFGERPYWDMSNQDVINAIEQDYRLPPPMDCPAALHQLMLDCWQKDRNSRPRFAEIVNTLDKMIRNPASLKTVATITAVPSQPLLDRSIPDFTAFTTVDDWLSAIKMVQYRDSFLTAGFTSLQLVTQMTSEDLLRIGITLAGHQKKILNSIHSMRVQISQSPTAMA

[9] = biological target: Ephrin type-A receptor 2 (Homo sapiens) (UniProt P29317); settings: at 1 µM
[10] = biological target: Ephrin type-A receptor 2 (Homo sapiens) (UniProt P29317); settings: at 10 µM
[11] = biological target: T5, Ephrin type-A receptor 3 (Homo sapiens) (UniProt P29320); settings: at 1 µM
T5 sequence (whole entry): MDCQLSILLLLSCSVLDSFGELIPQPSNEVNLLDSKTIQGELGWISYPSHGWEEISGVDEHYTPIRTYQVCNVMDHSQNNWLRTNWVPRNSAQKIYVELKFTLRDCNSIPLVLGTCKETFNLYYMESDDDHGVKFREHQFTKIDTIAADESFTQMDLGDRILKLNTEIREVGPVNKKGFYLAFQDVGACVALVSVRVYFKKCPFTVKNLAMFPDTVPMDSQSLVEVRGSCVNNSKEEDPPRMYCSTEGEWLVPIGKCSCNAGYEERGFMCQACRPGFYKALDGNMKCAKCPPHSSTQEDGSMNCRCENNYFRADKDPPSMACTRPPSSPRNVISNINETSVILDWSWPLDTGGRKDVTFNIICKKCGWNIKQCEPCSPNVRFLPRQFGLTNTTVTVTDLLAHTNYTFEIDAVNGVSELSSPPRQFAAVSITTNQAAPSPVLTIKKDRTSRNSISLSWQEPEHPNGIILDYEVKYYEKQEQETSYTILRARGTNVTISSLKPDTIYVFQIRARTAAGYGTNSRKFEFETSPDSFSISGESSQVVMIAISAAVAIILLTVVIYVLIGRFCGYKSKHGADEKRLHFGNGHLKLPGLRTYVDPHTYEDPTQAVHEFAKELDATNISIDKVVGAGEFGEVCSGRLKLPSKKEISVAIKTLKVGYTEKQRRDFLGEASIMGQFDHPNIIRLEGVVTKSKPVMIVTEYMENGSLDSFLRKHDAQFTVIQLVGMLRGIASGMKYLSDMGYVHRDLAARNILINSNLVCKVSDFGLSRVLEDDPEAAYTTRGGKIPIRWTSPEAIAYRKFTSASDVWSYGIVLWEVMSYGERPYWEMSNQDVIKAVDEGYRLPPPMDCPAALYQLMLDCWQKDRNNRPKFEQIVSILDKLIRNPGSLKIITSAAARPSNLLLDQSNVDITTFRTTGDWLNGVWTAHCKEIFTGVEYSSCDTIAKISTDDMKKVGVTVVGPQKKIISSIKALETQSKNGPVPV

[12] = biological target: T5, Ephrin type-A receptor 3 (Homo sapiens); settings: at 10 µM
[13] = biological target: Ephrin type-A receptor 4 (Homo sapiens) (UniProt P54764); settings: at 1 µM
[14] = biological target: Ephrin type-A receptor 4 (Homo sapiens) (UniProt P54764); settings: at 10 µM
[15] = biological target: Ephrin type-A receptor 5 (Homo sapiens) (UniProt P54756); settings: at 1 µM
[16] = biological target: Ephrin type-A receptor 5 (Homo sapiens) (UniProt P54756); settings: at 10 µM
[17] = biological target: T6, Ephrin type-A receptor 8 (Homo sapiens) (UniProt P29322); settings: at 1 µM
T6 sequence (whole entry): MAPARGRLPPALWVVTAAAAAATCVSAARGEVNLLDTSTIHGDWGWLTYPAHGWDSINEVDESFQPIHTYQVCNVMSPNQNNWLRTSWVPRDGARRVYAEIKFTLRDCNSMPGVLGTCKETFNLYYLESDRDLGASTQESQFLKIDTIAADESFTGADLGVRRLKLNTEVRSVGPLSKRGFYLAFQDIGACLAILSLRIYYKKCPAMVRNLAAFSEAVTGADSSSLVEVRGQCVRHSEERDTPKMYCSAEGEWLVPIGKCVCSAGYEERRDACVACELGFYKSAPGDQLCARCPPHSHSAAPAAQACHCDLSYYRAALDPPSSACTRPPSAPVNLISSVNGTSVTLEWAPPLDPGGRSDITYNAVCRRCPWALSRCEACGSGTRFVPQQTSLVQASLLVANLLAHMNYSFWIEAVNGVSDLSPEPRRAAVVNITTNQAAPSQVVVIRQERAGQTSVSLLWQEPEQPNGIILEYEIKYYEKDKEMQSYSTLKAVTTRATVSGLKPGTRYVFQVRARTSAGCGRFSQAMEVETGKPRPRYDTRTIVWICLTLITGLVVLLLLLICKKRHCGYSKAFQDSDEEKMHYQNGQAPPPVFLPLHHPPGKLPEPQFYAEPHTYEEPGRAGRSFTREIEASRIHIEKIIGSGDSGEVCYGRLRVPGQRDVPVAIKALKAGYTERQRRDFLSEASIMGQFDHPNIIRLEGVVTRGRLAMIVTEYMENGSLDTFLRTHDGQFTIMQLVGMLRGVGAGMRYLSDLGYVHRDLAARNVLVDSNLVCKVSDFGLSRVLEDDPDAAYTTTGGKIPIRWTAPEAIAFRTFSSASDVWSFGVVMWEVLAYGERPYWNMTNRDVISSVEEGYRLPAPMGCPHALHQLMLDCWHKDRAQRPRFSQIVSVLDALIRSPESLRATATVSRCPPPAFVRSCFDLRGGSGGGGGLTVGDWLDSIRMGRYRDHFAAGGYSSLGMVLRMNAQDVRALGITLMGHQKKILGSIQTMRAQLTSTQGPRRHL

[18] = biological target: T6, Ephrin type-A receptor 8 (Homo sapiens); settings: at 10 µM

Sequence of Ephrin type-A receptor 4 (Homo sapiens) (P54764 whole entry): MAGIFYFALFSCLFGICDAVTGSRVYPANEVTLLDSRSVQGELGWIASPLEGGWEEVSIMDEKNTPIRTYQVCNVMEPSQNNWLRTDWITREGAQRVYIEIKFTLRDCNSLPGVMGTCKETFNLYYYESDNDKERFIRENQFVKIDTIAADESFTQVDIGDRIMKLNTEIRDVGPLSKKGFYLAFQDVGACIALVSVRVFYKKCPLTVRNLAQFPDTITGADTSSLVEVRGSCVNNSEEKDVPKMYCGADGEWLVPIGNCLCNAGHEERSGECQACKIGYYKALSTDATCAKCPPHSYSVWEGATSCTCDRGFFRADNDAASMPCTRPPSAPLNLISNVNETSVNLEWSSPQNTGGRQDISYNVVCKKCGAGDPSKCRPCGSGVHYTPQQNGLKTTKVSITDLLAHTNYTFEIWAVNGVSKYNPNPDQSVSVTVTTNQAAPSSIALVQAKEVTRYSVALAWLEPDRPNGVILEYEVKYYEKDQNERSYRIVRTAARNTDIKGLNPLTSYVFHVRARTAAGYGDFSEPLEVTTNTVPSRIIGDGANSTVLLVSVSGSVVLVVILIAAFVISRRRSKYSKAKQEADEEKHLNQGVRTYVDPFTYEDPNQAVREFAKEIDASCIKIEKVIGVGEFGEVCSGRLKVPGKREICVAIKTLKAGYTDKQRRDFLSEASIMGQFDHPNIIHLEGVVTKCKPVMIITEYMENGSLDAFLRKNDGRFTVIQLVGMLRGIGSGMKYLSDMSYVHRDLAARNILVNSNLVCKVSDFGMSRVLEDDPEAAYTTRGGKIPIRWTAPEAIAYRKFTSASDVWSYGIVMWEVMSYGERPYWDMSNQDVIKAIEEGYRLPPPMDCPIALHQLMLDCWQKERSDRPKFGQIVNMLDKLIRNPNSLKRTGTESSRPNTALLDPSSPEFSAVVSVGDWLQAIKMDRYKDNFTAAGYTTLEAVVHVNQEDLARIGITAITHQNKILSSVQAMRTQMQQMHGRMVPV
Sequence of Ephrin type-A receptor 5 (Homo sapiens) (P54756 whole entry): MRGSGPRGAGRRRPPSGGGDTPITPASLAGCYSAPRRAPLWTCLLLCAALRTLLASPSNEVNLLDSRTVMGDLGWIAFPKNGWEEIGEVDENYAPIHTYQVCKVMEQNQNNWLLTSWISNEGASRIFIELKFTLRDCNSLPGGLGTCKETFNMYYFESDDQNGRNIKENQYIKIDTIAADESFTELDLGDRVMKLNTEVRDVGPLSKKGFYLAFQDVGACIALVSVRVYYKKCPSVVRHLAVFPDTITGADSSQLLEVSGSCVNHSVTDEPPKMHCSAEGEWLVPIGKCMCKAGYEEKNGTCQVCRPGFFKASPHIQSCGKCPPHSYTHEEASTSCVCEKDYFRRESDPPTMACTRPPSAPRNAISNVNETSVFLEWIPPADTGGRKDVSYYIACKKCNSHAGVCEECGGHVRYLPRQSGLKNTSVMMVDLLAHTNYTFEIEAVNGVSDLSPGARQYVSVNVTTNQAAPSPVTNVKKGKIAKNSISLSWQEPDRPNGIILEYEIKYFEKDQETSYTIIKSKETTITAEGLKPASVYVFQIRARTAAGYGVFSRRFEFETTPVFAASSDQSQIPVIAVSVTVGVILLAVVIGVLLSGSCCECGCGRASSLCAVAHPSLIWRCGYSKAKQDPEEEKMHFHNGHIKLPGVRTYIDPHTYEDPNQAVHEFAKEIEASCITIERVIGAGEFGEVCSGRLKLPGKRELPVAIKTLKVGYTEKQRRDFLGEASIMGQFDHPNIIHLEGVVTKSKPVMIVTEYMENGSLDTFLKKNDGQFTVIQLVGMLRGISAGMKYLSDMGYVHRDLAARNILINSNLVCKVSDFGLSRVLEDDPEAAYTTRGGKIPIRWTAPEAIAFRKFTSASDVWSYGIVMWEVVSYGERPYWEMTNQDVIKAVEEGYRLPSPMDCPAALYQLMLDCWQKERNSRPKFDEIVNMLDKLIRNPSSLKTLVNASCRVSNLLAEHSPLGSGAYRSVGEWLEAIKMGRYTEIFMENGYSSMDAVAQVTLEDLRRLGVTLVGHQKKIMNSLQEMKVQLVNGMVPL
Sequence of Ephrin type-A receptor 2 (Homo sapiens) (P29317 whole entry): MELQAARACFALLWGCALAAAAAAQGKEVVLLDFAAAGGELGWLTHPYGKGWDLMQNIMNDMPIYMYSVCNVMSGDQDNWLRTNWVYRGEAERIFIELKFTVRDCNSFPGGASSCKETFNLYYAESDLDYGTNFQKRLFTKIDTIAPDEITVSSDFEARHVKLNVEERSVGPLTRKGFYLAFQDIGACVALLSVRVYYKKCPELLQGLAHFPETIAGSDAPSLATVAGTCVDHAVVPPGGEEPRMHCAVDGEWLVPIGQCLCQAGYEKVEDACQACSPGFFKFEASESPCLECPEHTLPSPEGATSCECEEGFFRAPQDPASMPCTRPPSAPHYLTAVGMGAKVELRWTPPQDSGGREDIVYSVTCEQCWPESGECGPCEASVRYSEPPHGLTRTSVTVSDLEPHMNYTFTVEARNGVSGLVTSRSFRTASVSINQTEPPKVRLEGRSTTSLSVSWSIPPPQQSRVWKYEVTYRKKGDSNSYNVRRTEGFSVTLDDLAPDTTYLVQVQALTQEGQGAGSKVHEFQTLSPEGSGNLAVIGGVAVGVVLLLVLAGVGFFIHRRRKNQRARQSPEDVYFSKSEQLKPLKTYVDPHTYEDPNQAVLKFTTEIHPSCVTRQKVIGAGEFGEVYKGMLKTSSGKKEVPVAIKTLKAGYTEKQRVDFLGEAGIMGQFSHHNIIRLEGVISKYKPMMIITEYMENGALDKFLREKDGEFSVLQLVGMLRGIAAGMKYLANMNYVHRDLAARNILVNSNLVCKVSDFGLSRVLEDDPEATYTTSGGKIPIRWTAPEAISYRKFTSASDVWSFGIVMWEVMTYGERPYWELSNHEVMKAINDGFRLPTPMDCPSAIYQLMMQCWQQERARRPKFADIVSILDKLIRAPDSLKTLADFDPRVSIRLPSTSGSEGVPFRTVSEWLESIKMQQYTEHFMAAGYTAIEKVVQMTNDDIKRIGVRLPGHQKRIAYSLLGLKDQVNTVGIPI
Sequence of Ephrin type-A receptor 7 (Homo sapiens) (Q15375 28-998 limits assumed): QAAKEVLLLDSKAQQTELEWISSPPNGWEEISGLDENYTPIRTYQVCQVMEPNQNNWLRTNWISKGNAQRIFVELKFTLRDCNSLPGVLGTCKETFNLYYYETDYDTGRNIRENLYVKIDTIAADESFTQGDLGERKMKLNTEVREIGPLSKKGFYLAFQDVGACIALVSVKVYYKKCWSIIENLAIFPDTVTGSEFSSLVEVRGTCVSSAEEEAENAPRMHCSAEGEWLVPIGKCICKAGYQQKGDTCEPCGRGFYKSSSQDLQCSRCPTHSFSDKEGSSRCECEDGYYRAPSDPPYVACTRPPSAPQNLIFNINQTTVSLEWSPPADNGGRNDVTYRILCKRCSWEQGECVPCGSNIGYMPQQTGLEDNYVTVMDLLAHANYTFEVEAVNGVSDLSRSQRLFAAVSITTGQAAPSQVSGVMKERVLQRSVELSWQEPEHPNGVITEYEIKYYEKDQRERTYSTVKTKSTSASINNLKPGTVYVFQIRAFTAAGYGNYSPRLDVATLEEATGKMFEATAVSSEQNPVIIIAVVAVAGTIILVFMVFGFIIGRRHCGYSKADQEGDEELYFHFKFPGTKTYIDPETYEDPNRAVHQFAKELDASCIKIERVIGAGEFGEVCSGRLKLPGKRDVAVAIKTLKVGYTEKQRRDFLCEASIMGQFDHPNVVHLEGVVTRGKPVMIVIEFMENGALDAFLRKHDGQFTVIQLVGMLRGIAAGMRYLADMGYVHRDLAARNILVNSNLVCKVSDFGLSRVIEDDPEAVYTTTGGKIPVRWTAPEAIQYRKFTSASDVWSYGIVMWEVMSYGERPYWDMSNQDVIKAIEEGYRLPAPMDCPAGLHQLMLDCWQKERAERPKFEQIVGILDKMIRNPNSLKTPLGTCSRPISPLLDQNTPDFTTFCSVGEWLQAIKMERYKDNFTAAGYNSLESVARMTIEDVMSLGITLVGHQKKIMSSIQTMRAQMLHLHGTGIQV

SMILES | residual activity [1] [%] | residual activity [2] [%] | residual activity [3] [%] | residual activity [4] [%] | residual activity [5] [%] | residual activity [6] [%] | residual activity [7] [%] | residual activity [8] [%] | residual activity [9] [%] | residual activity [10] [%] | residual activity [11] [%] | residual activity [12] [%] | residual activity [13] [%] | residual activity [14] [%] | residual activity [15] [%] | residual activity [16] [%] | residual activity [17] [%] | residual activity [18] [%]
c1ccc(-c2n[nH]c3c2oc2ccccc23)cc1 | 5 | 83 | 71 | 98 | 99 | 96 | 78 | 99 | – | – | – | – | – | – | – | – | – | –
COc1ccc(S(=O)(=O)N(CCO)c2ccccc2CN(C)C/C=C/c2ccc(Cl)cc2)cc1 | 87 | 100 | 91 | 97 | 76 | 96 | 96 | 103 | 96 | 86 | 97 | 83 | 103 | 97 | 124 | 112 | 98 | 88
CCN(CC)C(=O)c1ccc(Nc2nc(OCC3CCCCC3)c3nc[nH]c3n2)cc1 | 4 | – | – | 60 | 8 | 71 | 7 | 68 | 77 | 42 | – | 60 | – | 73 | – | – | 97 | 64
CO[C@H]1C[C@@H]2CC[C@@H](C)[C@@](O)(O2)C(=O)C(=O)N2CCCC[C@H]2C(=O)O[C@H]([C@H](C)C[C@@H]2CC[C@@H](O)[C@H](OC)C2)CC(=O)[C@H](C)/C=C(\C)[C@@H](O)[C@@H](OC)C(=O)[C@H](C)C[C@H](C)/C=C/C=C/C=C/1C | 149 | 99 | 101 | 84 | 65 | 100 | 92 | 101 | 110 | 120 | 103 | 129 | 104 | 100 | 112 | 116 | 96 | 119
Oc1ccc(-c2nc(-c3ccc(F)cc3)c(-c3ccncc3)[nH]2)cc1 | – | 99 | 76 | 87 | 16 | 103 | 58 | 115 | 93 | 57 | 105 | 81 | 117 | 87 | 103 | 56 | 93 | 45
N#C/C(=C(\N)Sc1ccc(N)cc1)c1ccccc1C(F)(F)F | 118 | 105 | 95 | 94 | 82 | 99 | 89 | 110 | 98 | 111 | 96 | 99 | 116 | 112 | 98 | 95 | 85 | 87
